Screening results (PubChem)
Yp Topo-I inh: inhibitors of Yersinia pestis topoisomerase I; activity, % at 10 µM; 0.064% of 360,000 active; Y. pestis Topo-I cleavage product accumulation, plate reader; in the data active = activity above about 50%, passing the limit was not always enough; inconclusive = no clear call, values can overlap the other calls
TcdB GH inh: inhibitors of Clostridioides difficile toxin B glycohydrolase; inhibition, % at 9.99 µM; AID 652162; 0.24% of 350,000 active; P18177; TcdB glycohydrolase enzymatic assay, plate reader; in the data active = inhibition above about 10%
Mtb hypoxia rep: Mtb hypoxia fluorescent reporter inhibition; M. tuberculosis hypoxia-regulated fluorescent reporter, fluorescence; fluorescence inhibition, % (no concentration beside the values); 0.1% of 300,000 active; AID 1159583; in the data active = fluorescence inhibition mostly above about 23%, no sharp cut-off; inactive = mostly below about 17%
BioA inh: BioA (M. tuberculosis) enzyme inhibition; purified M. tuberculosis BioA enzyme, plate reader; inhibition, % at 9.99 µM; 0.096% of 360,000 active; AID 602481; in the data active = inhibition above about 40%; inconclusive = no clear call, values can overlap the other calls
ugtP null kill: growth inhibition of S. aureus ugtP deletion strain; S. aureus RN4220 ugtP deletion, OD600 growth, 16 h; growth inhibition, % (no concentration beside the values); 0.54% of 330,000 active; in the data active = growth inhibition above about 68%;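 also: plate controls were untreated wells for no effect and antibiotic for full effect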
Sa RN4220 lethal: kills Staphylococcus aureus RN4220 | S. aureus RN4220 growth, OD600, 16 h | AID 1259311 | 0.33% of 330,000 active | inhibition, % (concentration not given with the values); in the data active = inhibition above about 85%;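 also: plate controls were untreated cells for no effect and reference antibiotic for full effect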
* marks the source's active call; other numbers are inactive results; ? = inconclusive; . = not tested or not shown; + = active, no number. Most compounds without a hit are left out; they make up all but 0.75% or so of the library.

SMILES	Yp Topo-I inh	TcdB GH inh	Mtb hypoxia rep	BioA inh	ugtP null kill	Sa RN4220 lethal
COC(=O)c1ccc(C23CC4(C2)[C@H](CN(Cc2ccc(C(F)(F)F)cc2)[C@@H]4c2ccccc2)C3c2ccc(Cl)nc2)cc1 (some centres undefined)	.	12.4*	.	.	.	.
O=c1c(OC2OC(CO)C(O)C(O)C2O)c(-c2ccc(O)c(O)c2)oc2cc(O)cc(O)c12 (centres undefined)	0.3	14.1*	8.7	-0.5	-3.8	-3.0
CCCC(=O)NC(=S)Nc1ccc(N2CCN(C(=O)c3cccs3)CC2)cc1	11.2	3.0	.	-1.4	+	96.6
Cc1ccc(C(C)C)c(OCc2ccc(C(=O)NN=Cc3ccc(O)c(O)c3)cc2)c1	.	.	5.6	.	99.7*	58.0
O=C1Nc2ccccc2/C1=C\C(=O)c1ccccc1	-9.9	2.5	3.3	-0.2	97.6*	98.2*
O=C(O)c1ccccc1NS(=O)(=O)c1ccc(NN=Cc2ccccc2F)c([N+](=O)[O-])c1	-4.6	0.6	6.2	3.8	91.9*	5.0
CCOc1ccc(N2C(=O)Nc3ccccc3C2(O)C(=O)NCc2ccc(C)cc2)cc1 (centres undefined)	4.4	0.9	8.9	.	+	100.1
C=CCOc1ccc2c(c1)C(=NO)c1cc(OCC=C)ccc1-2	0.0	2.0	7.1	-0.8	81.3	14.6
CCOc1ccccc1N(C(=O)c1ccccc1Cl)C1=NC(C)(C)CS1	23.2	1.2	4.1	0.5	5.2	9.4
COc1cc2c(cc1O)CC[n+]1cc3c(OC)c(OC)ccc3cc1-2	-8.1	13.5*	8.3	3.1	0.9	5.0
Cc1cc(C)nc(NS(=O)(=O)c2ccc(NC(=S)NC(=O)CC(C)C)cc2)n1	-4.8	.	.	-0.7	84.4*	3.6
Nc1nc(Cl)cc(N2CCC(c3cc(-c4ccc(Cl)cc4)n[nH]3)CC2)n1	10.7	2.6	-8.4	0.4	94.2*	28.3
ON=Cc1cc(Br)cc(Br)c1OCc1ccccc1	.	.	.	.	90.6*	-12.1
CC[n+]1c(/C=C/c2c[nH]c3ccccc23)ccc2cc(C)ccc21	.	1.4	10.4	.	97.3*	96.5*
Cc1ccc(Cc2c(-c3ccccc3)nc3cc(C)ccn23)cc1	36.3	1.3	.	-0.8	.	.
CCOC(=O)c1cn(C2CC2)c2c(F)c(F)c(F)cc2c1=O	-2.1	1.3	11.7	.	9.7	4.5
CCn1c(=O)c(C(=O)Nc2ccccc2)c(O)c2ccccc21	-4.0	-0.6	12.9	-2.9	6.3	-5.4
COc1ccc(-c2nnc(SCc3cc(C)cc(C)c3)o2)cc1	2.2	.	-5.6	-0.6	93.8*	10.9
CC(C)COC(=O)c1cccc2c1-c1ccccc1C2=NO	.	.	8.0	.	96.3*	-4.1
CCOC(=O)CNc1nc(C(C)(C)C)nc2c1nnn2Cc1ccccc1	58.7*	0.6	-7.2	-0.8	-2.7	-2.5
Cc1nc(N)nc(N)c1Oc1ccc(Cl)cc1	1.4	1.2	13.5	-0.2	10.8	10.6
COCCNC(=O)c1cc2c(c(-c3cccc(C#CCN(C)C)c3)n1)[C@H](CCO)N(S(=O)C(C)(C)C)C2 (some centres undefined)	.	10.1*	.	-1.9	.	.
COc1ccc(OC)c(C=c2sc3nc(-c4cccs4)nn3c2=O)c1	.	.	-2.3	.	-3.9	3.9
CCOC(=O)c1cc2ccc3ccccc3c2oc1=O	-17.9	-3.0	7.1	0.7	10.2	0.9
O=C(Nc1ccc(Cl)cc1C(=O)O)c1ccc2c(c1)C(=O)N(Cc1ccco1)C2=O	-6.0	.	5.5	0.4	99.8*	66.3
SMILES	Yp Topo-I inh	TcdB GH inh	Mtb hypoxia rep	BioA inh	ugtP null kill	Sa RN4220 lethal
CN(C)CC#Cc1cccc(-c2nc(C(=O)O)cc3c2[C@H](CCO)N(S(=O)C(C)(C)C)C3)c1 (some centres undefined)	.	-0.1	.	-1.6	.	.
O=[N+]([O-])c1ccccc1-c1cc(-c2ccccc2)cc(-c2ccccc2)[n+]1Cc1ccccc1Cl	.	2.0	.	.	98.3*	86.0*
CCCCCn1c(=O)c(C(=O)Nc2ncccc2C)c(O)c2ccccc21	-7.3	0.1	.	-3.5	100.8*	53.4
Cc1cnc([N+](=O)[O-])n1CCOC(=O)NC(=O)c1ccccc1	4.1	0.1	-1.8	.	3.8	6.5
COc1c2ccc(C(=O)NCCCCc3ccccc3)cc2nn1C	3.9	13.9*	7.6	-0.7	0.3	1.6
CC(=NN1CCCCC1)c1ccccc1O	.	.	12.0	.	0.9	2.3
CN1CC(=O)N2C(Cc3c([nH]c4ccccc34)C2c2ccc3c(c2)OCO3)C1=O (centres undefined)	.	.	4.2	.	-8.5	2.3
NC(=O)NN=Cc1c(Sc2nnnn2-c2ccccc2)nc2ccccn2c1=O	.	.	18.7	.	0.5	0.9
CC(C)C1Nc2c(O)cc(Cl)c([N+](=O)[O-])c2C2C=CCC21 (centres undefined)	-8.2	-11.2	20.5	4.3	93.2*	87.4*
CC(C)c1ccc2c(c1)C1(NN=C(c3ccccc3)S1)C(=O)N2 (centres undefined)	-3.7	.	-2.8	-1.4	97.9*	93.5*
CC(=NOC(=O)Nc1ccc(Cl)cc1)c1ncc(C(F)(F)F)cc1N1CCOCC1	.	.	.	.	-1.7	1.4
COc1ccc(C)cc1NC(=O)C(OC(=O)C1=NNC(=O)CC1)c1ccccc1 (centres undefined)	1.6	12.7*	-2.3	-2.8	2.3	2.7
NC(N)=NN=Cc1ccc(OCc2ccc(Cl)cc2)cc1	.	.	14.0	.	100.0*	100.3*
Cc1ccc(/C=C2\SC(=S)N(NS(=O)(=O)c3ccc(C)cc3)C2=O)cc1	12.5	0.6	9.2	0.2	38.4	62.4
CC(C)CCN1C(=O)c2ccc(C(=O)Nc3ccc(Br)cc3C(=O)O)cc2C1=O	0.3	0.7	5.4	0.0	100.2*	97.7*
C=C(C)C1C2OC(=O)C1[C@]1(O)CC3O[C@]34C(=O)OC2[C@]14C (some centres undefined)	.	.	-4.3	.	-3.5	1.7
COc1ccc2c(c1)C(=NO)c1cc(OC)ccc1-2	0.9	.	5.0	-5.7	99.9*	-3.1
CCc1n[nH]c(=S)n1N=Cc1cc(Br)c(OC)cc1OC	.	.	12.7	.	-2.1	-1.6
COc1cc(/C=C(\C#N)C(=O)Nc2ccc3c(c2)OCCO3)ccc1O	-11.6	15.1*	.	.	.	.
Cc1ccc(Cc2c(-c3ccc(C)cc3)nc3ccc(Cl)cn23)cc1	-5.1	11.1*	.	-1.7	.	.
O=c1cc(N=Nc2ccc(Cl)cc2)[nH]c(=O)[nH]1	-5.8	1.0	17.1	-3.9	100.4*	99.6*
COc1ccc(C2C=CCN(S(=O)(=O)c3ccc(-c4ccccc4)cc3)CC(=O)N2Cc2ccc(F)cc2)cc1 (centres undefined)	.	.	5.9	.	7.3	2.8
CCn1c(C)nc2cc(C(=O)N/N=C/c3ccc(O)cc3)ccc21	-0.5	13.8*	.	.	.	.
N#C/C(=C\c1c[nH]c2ccccc12)C(N)=O	2.8	0.2	10.7	.	-0.7	3.2
NC(Cn1cncn1)=NNC(=O)c1ccc(Cl)cc1Cl	.	.	-6.2	.	-8.0	-9.4
Oc1ccccc1N=Cc1sc2ccccc2c1Cl	-14.1	.	36.7*	.	-7.8	7.6
O=C1NC(=S)S/C1=C\c1cc2ccccc2nc1N1CCCCC1	-9.2	0.2	-0.9	-3.4	86.4*	84.4*
